This is a sample that favours compounds with a hit; in the whole collection about 4.1% have one here.
PolyA inh: polyadenylation inhibitors in yeast reporter cells, primary screen, luminescence, S. cerevisiae. S. cerevisiae SKY197-pL101 polyadenylation reporter, beta-gal luminescence; efflux-impaired pdr1/pdr3 knockout yeast; score 100 = 6 SD above DMSO. activity score, % at 12 µM. hit rate 0.02% among 300,000;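 active = lowest replicate activity score at least 50, where 100 means six control SD above control mean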;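 also: yeast exposed to compound for 9 h at 30 °C; higher score means more reporter readthrough which indicates perturbed polyadenylation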
ALR H2O2 inh: inhibitors of human ALR sulfhydryl oxidase, primary screen, biochemical, H2O2 detection, HRP-luminol luminescence, single point. AID 485317, 2010. FAD-linked sulfhydryl oxidase ALR (Homo sapiens), P55789. purified ALR, DTT oxidation. hit rate 3.8% among 290,000. inhibition, % (no concentration beside the values);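 active = mean replicate inhibition above about 79%, with every replicate also reaching it, limit read from the data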
Target sequence (P55789 whole entry, looked up): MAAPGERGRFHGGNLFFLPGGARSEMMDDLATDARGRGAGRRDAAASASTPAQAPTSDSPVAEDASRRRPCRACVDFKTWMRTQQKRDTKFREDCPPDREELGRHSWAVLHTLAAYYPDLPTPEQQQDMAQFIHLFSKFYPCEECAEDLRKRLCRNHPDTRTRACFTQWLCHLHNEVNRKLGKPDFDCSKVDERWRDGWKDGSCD
IDE inh: human IDE inhibitors in live cells, primary screen, fluorescence polarization, HEK cells, FAbetaB substrate; hit rate 0.41% among 320,000; Insulin-degrading enzyme (Homo sapiens), P14735; FAbetaB cleavage; inhibition, % at 5.59 µM;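 active = percent inhibition above the average of all tested compounds plus 3 SD, set per screening campaign, cut at about 16% in these data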;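 also: IDE supplied by intact live HEK cells; FP after avidin binding of uncleaved biotin substrate so inhibition keeps polarization high; 0% = DMSO wells and 100% = 60 µM reference IDE inhibitor Ii1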
M18AAP inhibitor: PfM18AAP inhibitors, malaria aminopeptidase, primary screen, biochemical, QFRET, recombinant enzyme; hit rate 1.2% among 290,000; H-Glu-NHMec fluorogenic cleavage; AID 1822, 2009; inhibition, % at 7.35 µM; M18 aspartyl aminopeptidase (Plasmodium falciparum 3D7);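 active = inhibition above the campaign mean inhibition over all tested compounds plus 3 SD, cut at about 28% in these data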;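 also: 0% = plate median of test compound wells and 100% = 2 mM ZnCl2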
CaV13 ICDI inh: Primary screen for inhibitors of IQ motif and Ca2+-dependent inactivation inhibitor domain binding in CACNA1D, Förster resonance energy transfer in living cells, …; HEK cells, CFP/YFP FRET ICDI-IQ, plate reader, 10 min; percent FRET-ratio fall versus neutral wells; AID 743397; hit rate 0.098% among 340,000; inhibition, % at 12.3 µM;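 active = mean replicate inhibition of at least 30% and at least 1% of replicates passing that level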;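 also: 0% = median of the neutral control wells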
IDE act: human IDE activators in live cells, primary screen, fluorescence polarization, HEK cells, FAbeta-B substrate; Insulin-degrading enzyme (Homo sapiens), P14735; hit rate 0.073% among 340,000; FAbeta-B cleavage; 0% vehicle, 100% cell-free pure enzyme wells; activation, % at 5.96 µM;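 active = activation above the mean of all tested compounds plus 3 SD, set per screening campaign, cut at about 17% in these data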
* = called active by the depositor; . = no result shown.

SMILES	PolyA inh	ALR H2O2 inh	IDE inh	M18AAP inhibitor	CaV13 ICDI inh	IDE act
CCn1c(CC(=O)Nc2ccc(C)cc2)nnc1SCC(=O)N1CCN(c2ccccc2)CC1	-9	89*	2	-4	-3	-4
COc1ccc(OC(=O)c2ccc(OC)c(S(=O)(=O)N3CCOCC3)c2)cc1	14	-5	.	2	.	1
COCc1[nH][nH]c(=O)c1C=Nc1ccc(C(F)(F)F)cc1	-8	20	-2	9	-3	3
CCN(CC)c1ccc(/C=N/NC(=O)Nc2nonc2N)cc1	-3	99*	1	12	-5	0
Nc1nc(-c2cccnc2)nn1C(=O)c1ccccc1Cl	5	.	.	-4	-4	-3
O=C(/C=C/c1ccccc1Cl)c1cccnc1	-1	15	-1	28*	-8	-6
CCC(C(=O)c1ccccc1)N(C(=O)c1ccccc1Cl)N1C(=O)C2C3C=CC(C3)C2C1=O (stereo not drawn)	3	-3	-6	2	-9	6
O=[N+]([O-])c1ccc(CNc2cccc(F)c2)s1	7	-1	-3	-9	-3	0
COc1ccc(NC2CCCN(C(=O)CCC3=NNC(=O)CC3)C2)cc1 (stereo not drawn)	-1	87*	1	1	.	1
O=C(Nc1ccc(O)cc1)C1CCCO1 (stereo not drawn)	-10	99*	6	-6	-9	7
COc1ccc(NC2CCCN(C(=O)C3(C)CCCCC3)C2)cc1 (stereo not drawn)	14	97*	3	19	-16	6
O=C(CCN1CCN(c2ccccc2)CC1)N/N=C/c1ccccc1O	-4	84*	-1	-3	-7	6
Cc1cc(C)c2c(=O)n(-c3ccccc3)[nH]c2n1	11	99*	2	3	-4	-1
O=[N+]([O-])c1ccc(Nc2ccccc2O)c2nonc12	-5	99*	.	0	-4	-1
Cc1sc2nc(CSC(C)C(=O)Nc3ccc(C#N)cc3)[nH]c(=O)c2c1C (stereo not drawn)	25	98*	1	.	-18	-3
Oc1ccc(C2=NN(c3ccccc3)C(c3ccc(F)cc3)C2)cc1 (stereo not drawn)	-5	97*	2	18	-5	7
Cc1cc(C(=O)CCl)c(C)n1Cc1ccco1	-14	97*	-13	-4	-3	4
Cc1c(-c2ccc(O)cc2)nc2nc(-c3ccccc3)c(-c3ccccc3)nn12	-14	-5	92*	-2	.	.
CC(=O)Nc1ccccc1NS(=O)(=O)c1ccc(Cl)cc1	6	4	1	11	-4	-1
Cc1cc(C(=O)Nc2ccc3c(c2)CCC3)ccc1[N+](=O)[O-]	-34	-1	10	.	-5	.
COc1cccc(C2c3[nH]c4ccccc4c3C[C@H]3C(=O)N(c4ccccc4C(=O)N4CCC[C@H]4C(=O)O)C(=O)N23)c1 (stereo partly drawn)	20	98*	-4	0	.	-4
Cc1ccc(C2c3c(n[nH]c3C(C)C)C(=O)N2c2ccccc2)cc1 (stereo not drawn)	.	.	.	.	-4	.
CCCC(=O)Nc1ccc(-c2csc(NNC(C)=O)n2)cc1	19	99*	3	11	-5	1
COc1cc(C)nc(NS(=O)(=O)c2ccccc2Cl)n1	14	-7	-3	1	-4	0
CCOC(=O)CSc1nc2ccc(Nc3nc(N4CCOCC4)nc(N4CCOCC4)n3)cc2s1	7	99*	6	-3	-5	-1
Cn1c(-c2ccc(F)cc2)cnc1NCc1cc2c(cc1[N+](=O)[O-])OCO2	3	93*	-6	10	-3	-6

Screening data as filed in PubChem BioAssay.
